Test systems include HCT-15 colon; HT29 colon; SNB-75 CNS; SNB-19 CNS; U251 CNS; PC-3 prostate; SK-MEL-5 melanoma; UACC-62 melanoma; LOX IMVI melanoma; SK-MEL-28 melanoma; SK-MEL-2 melanoma; EKVX NSCLC; SN12C renal; UO-31 renal; TK-10 renal; ACHN renal; CAKI-1 renal; A498 renal; CCRF-CEM leukemia; MOLT-4 leukemia.
Test in all cases: NCI-60 one-dose screen, 48 h (100 = growth as untreated, 0 = no growth, -100 = all killed)
Common to all, as to details: 10 µM unless noted

About 83,000 compounds went through this panel and 20% of them were active in at least one assay; those are over-represented in the sample as a whole.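 Interpretation: 100, growth as untreated; towards 0, rising growth inhibition; 0, no net growth; 0 to -100, cell death. Compounds scoring below 10 were considered active.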 Values without a mark were called inactive. Activity calls are given as the source filed them.

As to `Cn1cc(-c2nc(N)nnc2-c2c[nH]c3ccccc23)c2cc(Br)ccc21`, the growth with HCT-15 colon was 24.5%; in the assay with HT29 colon, 5.93% (active); with SNB-75 CNS, 7.38% (active); with SNB-19 CNS it was 27%; in the assay with U251 CNS it was 23.1%; in the assay with PC-3 prostate it was 6.53% (active). The growth was 22.7% in the assay with SK-MEL-5 melanoma; 21% with UACC-62 melanoma; 24% in the assay with LOX IMVI melanoma; 55.2% in the assay with SK-MEL-28 melanoma; 19.5% in the assay with SK-MEL-2 melanoma; 45.6% with EKVX NSCLC. The growth with SN12C renal is 27.9%; in the assay on UO-31 renal, 33.5%; with TK-10 renal, 88.6%; with ACHN renal, 38.9%; in the assay with CAKI-1 renal it was 25.2%; in the assay on A498 renal, -12.1% (active). Besides, in the assay with CCRF-CEM leukemia, the growth was 7.57% (active).

For the compound `O=C1CC(=O)N2CSCN(C(c3ccccc3)c3nc4ncncc4[nH]3)C2=N1` (centres undefined), the growth is 100% in the assay on HCT-15 colon; 106% with HT29 colon; 99.8% in the assay with SNB-75 CNS; 93.8% in the assay with SNB-19 CNS; 97.9% in the assay on U251 CNS; 98% in the assay on PC-3 prostate. Further, the growth in the assay with SK-MEL-5 melanoma was 105%; in the assay on UACC-62 melanoma, 97%; with LOX IMVI melanoma, 108%; in the assay on SK-MEL-28 melanoma, 117%; in the assay on SK-MEL-2 melanoma, 96.6%; with EKVX NSCLC, 94.3%. Also, the growth in the assay with SN12C renal is 103%; in the assay on UO-31 renal, 79.6%; in the assay on TK-10 renal, 106%; with ACHN renal, 99.8%; in the assay on CAKI-1 renal, 93.2%; with A498 renal it was 85.8%. Also, the growth in the assay with CCRF-CEM leukemia was 108%; in the assay on MOLT-4 leukemia it was 112%.

Regarding `O=C(Cn1cc[n+](CC(=O)c2ccc(-c3ccccc3)cc2)c1)Nc1cccc2cccnc12`, the growth was 101% in the assay on HCT-15 colon; 59.8% in the assay on HT29 colon; 63.4% in the assay with SNB-75 CNS; 57.7% in the assay with SNB-19 CNS; 58.3% with U251 CNS; 54.5% in the assay with PC-3 prostate. The growth in the assay with SK-MEL-5 melanoma is 69.6%; in the assay on UACC-62 melanoma, 59.1%; in the assay with LOX IMVI melanoma, 79.2%; in the assay with SK-MEL-28 melanoma it was 74.9%; in the assay on SK-MEL-2 melanoma, 83%; with EKVX NSCLC it was 86.8%. Besides, the growth in the assay on SN12C renal was 75.9%; in the assay on UO-31 renal it was 94.3%; in the assay with TK-10 renal, 119%; in the assay on ACHN renal, 105%; in the assay with CAKI-1 renal, 102%; in the assay on A498 renal, 88.6%. Also, the growth is 64.9% in the assay with CCRF-CEM leukemia and 73.5% with MOLT-4 leukemia.

Take `C=CCOc1cccc(/C=C2\SC(=S)N(C3CC(=O)N(c4ccc(Br)cc4)C3=O)C2=O)c1` (centres undefined): the growth is 97.5% with HCT-15 colon; 115% with HT29 colon; 120% in the assay with SNB-75 CNS; 96.5% in the assay with SNB-19 CNS; 96.6% with U251 CNS; 93.1% with PC-3 prostate. Besides, the growth in the assay on SK-MEL-5 melanoma was 101%; in the assay with UACC-62 melanoma, 86.8%; in the assay with LOX IMVI melanoma, 93.1%; with SK-MEL-28 melanoma, 96.6%; in the assay on SK-MEL-2 melanoma it was 117%; in the assay on EKVX NSCLC, 105%. Also, the growth in the assay on SN12C renal was 92.8%; in the assay with UO-31 renal it was 89.6%; in the assay on TK-10 renal, 126%; in the assay with ACHN renal, 94.8%; with CAKI-1 renal, 104%; with A498 renal, 105%. Also, the growth in the assay on CCRF-CEM leukemia was 96.7%.

Turning to `ClC(Cl)c1nc(-c2ccco2)n2nc(-c3ccccc3)cc2n1`, the growth is 12.8% in the assay with HCT-15 colon; 0.803% (active) in the assay with HT29 colon; 88.5% in the assay with SNB-75 CNS; 8.35% (active) in the assay on SNB-19 CNS; -0.0523% (active) in the assay on U251 CNS; 1.66% (active) in the assay with PC-3 prostate. The growth with SK-MEL-5 melanoma is 98.1%; in the assay on UACC-62 melanoma, 40.7%; in the assay with LOX IMVI melanoma, 98.2%; in the assay on SK-MEL-28 melanoma, 12.4%; with SK-MEL-2 melanoma, 89.6%; in the assay with EKVX NSCLC, 4.01% (active). Besides, the growth with SN12C renal was 66.5%; in the assay with UO-31 renal, 35.3%; in the assay on TK-10 renal, 20.3%; in the assay on ACHN renal it was -23.9% (active); with CAKI-1 renal it was -19.1% (active); with A498 renal it was -7.32% (active). Further, the growth in the assay with CCRF-CEM leukemia is 89.8%.

As to `COc1cc(OC)cc(C(=O)Nc2sc3c(c2C(N)=O)CCC(=O)C3)c1`, the growth in the assay with HCT-15 colon is 10.9%; with HT29 colon, 39.6%; in the assay on SNB-75 CNS it was 47.9%; in the assay with SNB-19 CNS it was 25.1%; in the assay on U251 CNS, 10.3%; in the assay on PC-3 prostate it was 8.96% (active). Further, the growth with SK-MEL-5 melanoma was 63.1%; in the assay with UACC-62 melanoma it was 20.4%; with LOX IMVI melanoma it was 22.1%; in the assay with SK-MEL-28 melanoma, 48%; in the assay on SK-MEL-2 melanoma it was 86.8%; with EKVX NSCLC, 89%. Moreover, the growth with SN12C renal was 50.9%; in the assay with UO-31 renal, 67.5%; in the assay with TK-10 renal, 66.5%; in the assay on ACHN renal it was 38.6%; in the assay with CAKI-1 renal, 10.6%; in the assay on A498 renal, 82.6%. Besides, the growth in the assay with CCRF-CEM leukemia is 8.55% (active).

As for `O=S(=O)(NC1c2ccccc2C[C@H]1O)c1ccc(Cl)cc1Cl` (some centres undefined), the growth is 94.6% in the assay with HCT-15 colon; 109% in the assay with HT29 colon; 86.4% in the assay with SNB-75 CNS; 96.3% in the assay with SNB-19 CNS; 98.7% with U251 CNS; 84.1% in the assay on PC-3 prostate. Further, the growth is 99.4% in the assay on SK-MEL-5 melanoma; 74.9% with UACC-62 melanoma; 93.3% in the assay with LOX IMVI melanoma; 102% in the assay with SK-MEL-28 melanoma; 101% with SK-MEL-2 melanoma; 98.8% with EKVX NSCLC. The growth in the assay with SN12C renal is 96.8%; in the assay on UO-31 renal it was 68.7%; in the assay with TK-10 renal it was 119%; in the assay with ACHN renal, 96.2%; in the assay with CAKI-1 renal, 82.4%; with A498 renal, 103%. For the same compound, the growth in the assay on CCRF-CEM leukemia was 105%.

As to `CC1(C)CC[C@]2(C(=O)O)CC[C@]3(C)C(=CC[C@@H]4[C@@]5(C)CC/C(=N\OCCC#N)C(C)(C)[C@@H]5CC[C@]43C)[C@@H]2C1`, the growth with HCT-15 colon was 106%; in the assay with HT29 colon, 109%; with SNB-75 CNS, 53.4%; in the assay with SNB-19 CNS it was 104%; in the assay on U251 CNS it was 107%; in the assay on PC-3 prostate, 99.2%. Besides, the growth in the assay on SK-MEL-5 melanoma is 98.4%; with UACC-62 melanoma, 92.6%; in the assay on LOX IMVI melanoma, 91.8%; with SK-MEL-28 melanoma, 106%; with SK-MEL-2 melanoma it was 93.5%; in the assay on EKVX NSCLC, 70.7%. In addition, the growth was 86.7% with SN12C renal; 61.1% with UO-31 renal; 51.3% in the assay on TK-10 renal; 100% in the assay with ACHN renal; 59.7% in the assay on CAKI-1 renal; 51.3% with A498 renal. Moreover, the growth with CCRF-CEM leukemia was 90.1%.

The values are drawn from PubChem BioAssay (NCI).
